# Assay outcomes from PubChem BioAssay.
# Compounds with a hit are over-represented: about 5.8% of the library has one in this group of screens.
# KB-V1 MDR tox – KB-V1 MDR subline cytotoxicity. 3.4% of 400,000 active. AID 1347076. KB-V1 MDR cells viability, CellTiter-Glo, 72 h. Potency, µM (highest dose often 46.1 µM), actives largely listed as cytotoxic; further: on the % scale 0 is the no-effect control and ±100 the full control effect; nearly all actives have a fitted effect of over 60% in size
#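 Cytotoxicity via CellTiter-Glo luminescence after 72 h compound exposure at 37 degrees C. Cells: drug-selected KB-V1 line, DMEM phenol-red free plus 10% FBS. Compounds tested at multiple concentrations; normalized data fitted to concentration-effect curves.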
# 12-LOX inh – inhibitors of human 12S-lipoxygenase ALOX12; purified 12hLO, xylenol orange hydroperoxide absorbance; Potency, µM (titrated, usually from 108 µM), without a hit: at the top dose activity change, negative = inhibition, most hits filed as inhibitors; 1.1% of 580,000 active; further: on the % scale 0 is the no-effect control and ±100 the full control effect
# Target sequence (P18054 whole entry, looked up): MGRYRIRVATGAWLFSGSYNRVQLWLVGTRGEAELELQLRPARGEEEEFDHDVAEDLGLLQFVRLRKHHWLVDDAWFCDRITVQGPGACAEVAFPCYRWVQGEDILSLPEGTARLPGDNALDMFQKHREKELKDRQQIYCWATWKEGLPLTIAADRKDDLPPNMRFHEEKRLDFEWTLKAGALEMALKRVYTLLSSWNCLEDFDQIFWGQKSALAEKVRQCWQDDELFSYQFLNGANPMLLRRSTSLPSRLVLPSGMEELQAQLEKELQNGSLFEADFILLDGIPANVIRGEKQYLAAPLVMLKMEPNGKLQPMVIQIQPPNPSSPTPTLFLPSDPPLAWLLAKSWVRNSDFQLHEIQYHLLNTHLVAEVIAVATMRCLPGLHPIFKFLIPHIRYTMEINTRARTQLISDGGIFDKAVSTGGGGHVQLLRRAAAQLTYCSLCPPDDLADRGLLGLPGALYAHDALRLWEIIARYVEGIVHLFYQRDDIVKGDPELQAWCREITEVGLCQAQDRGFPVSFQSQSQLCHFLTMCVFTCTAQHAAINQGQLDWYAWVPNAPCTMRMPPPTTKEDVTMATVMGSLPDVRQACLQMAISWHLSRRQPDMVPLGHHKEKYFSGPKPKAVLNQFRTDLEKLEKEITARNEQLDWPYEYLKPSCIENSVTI
#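 Hydroperoxide product was detected by ferrous iron/xylenol orange as the 573 to 405 nm absorbance ratio. Arachidonic acid at 40 uM (final) was turned over for 30 min at room temperature by 150 nM human 12hLO, pH 7.0 Hepes buffer, after 15 min compound preincubation.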
# MCF10A rereplic – induces DNA re-replication in MCF 10a normal breast cells; AID 624296; Potency, µM (series often up to 46.1 µM), for inactives: at the top dose activity, positive = re-replication, hits mostly activators; MCF 10A DNA re-replication, Hoechst nuclear intensity, 48 h; 2.9% of 350,000 active; further: % of control where 0% means no effect; nearly all actives have a fitted effect of over 50% in size
# PINK1 expr mod – PINK1 expression modulation; PINK1 immunofluorescence, high-content cytometry, 24 h; Potency, µM (series often up to 76.6 µM), for inactives: top-dose activation (PINK1 increase), most hits filed as activators; 0.2% of 410,000 active; AID 624263; active means well fitted activation curve with a large enough effect; inconclusive means small, poorly fitted or top-dose-only effect; cell line not stated here; further: % of control where 0% means no effect; nearly all actives have a fitted effect of over 65% in size
#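 PINK1 protein level read as immunofluorescence by microplate cytometer in a fixed, stained stable cell line after 24 h exposure to five compound concentrations, with CCCP as control.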
# KB-3-1 cytotox – kills parental KB-3-1 adenocarcinoma cells | KB-3-1 viability, CellTiter-Glo ATP luminescence, 72 h | Potency, µM (doses to about 46.1 µM), usual class: cytotoxic | 1.4% of 400,000 active | AID 1347075; further: on the % scale 0 is the no-effect control and ±100 the full control effect; nearly all actives have a fitted effect of over 60% in size
#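 Cells are dispensed, compounds pinned in, plates held at 37 °C for 72 h, then CellTiter-Glo is added and luminescence read after 10 minutes. Cell line: parental KB-3-1 in phenol-red-free DMEM, 10% FBS.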
# SW480 rereplic – DNA re-replication induction in SW480 cells; SW480 DNA re-replication, Hoechst DNA content imaging, 48 h; 1.8% of 340,000 active; Potency, µM (doses to about 46.1 µM), for inactives: at the top dose re-replication activation, hits mostly activators; AID 624297; further: % of control where 0% means no effect; nearly all actives have a fitted effect of over 55% in size
#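 Per well, 250 cells were exposed to pinned compound for 48 hr. Nuclear DNA was visualised with Hoechst (40 min, 37 C) and total object intensity recorded by fluorescence scanning.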
# * = called active by the depositor; i = inactive; u = inconclusive; x = not tested or not shown; [ ] = another dose, or the depositor's remark. Unless noted, the call rests on the fitted dose curve; in most records, active means well fitted curve in the direction sought with a large enough effect; inconclusive means small, poorly fitted or top-dose-only effect, or another doubt; inactive means no such curve, though single readings can be large; an effect the other way counts as inactive or inconclusive. Potency means the concentration at half of the fitted maximal effect.
SMILES,KB-V1 MDR tox,12-LOX inh,MCF10A rereplic,PINK1 expr mod,KB-3-1 cytotox,SW480 rereplic
CCc1ccc(-c2cc(C)no2)cc1S(=O)(=O)N1CCN(c2ccc(OC)cc2)CC1,u,-7%,11%,2%,u,24%
FC(F)(F)c1cccc(Sc2cc(C(F)(F)F)nc(-c3ccccn3)n2)c1,16µM*,u,-180%[0.0737 µM],-1%,u,-11%
COc1cc(OC)cc(C(=O)N[C@@H]2CN(c3ncccn3)C[C@H]2CO)c1,x,-4%,x,x,x,x
CCOC(=O)CNC(=O)C(Cc1ccccc1)NS(=O)(=O)c1cccs1 (centres undefined),i,u,21µM*,-2%,i,1%
CS(=O)(=O)N(CC(=O)Nc1ccc(Br)cc1)C1CCCCC1,u,0%,11%,0%,23µM*,20%
Cn1cc(CC(=O)NCc2cn3ccccc3n2)c2ccccc21,x,21%,x,x,x,x
O=C(Nc1ccccc1)c1ccc(S(=O)(=O)N2CCCCC2)cc1,i,19%,0%,0%,i,-1%
Cc1cc(C)cc(-n2nnnc2SCC(=O)N(C)c2ccccc2C(=O)NCc2ccco2)c1,x,10%,x,x,x,x
CC(=O)C1=C(c2ccccc2)OC(N)=C(C#N)C1c1ccccc1C (centres undefined),i,-17%,-1%,3%,i,-6%
CSc1ccccc1NC(=O)Nc1ccc(F)c(Cl)c1,21µM*,u,u,u,i,-1%
Cc1ccccc1CS(=O)(=O)N1CCC(C(=O)Nc2c(C)n(C)n(-c3ccccc3)c2=O)CC1,x,-23%,x,x,x,x
O=C(c1ccc(CS(=O)c2cccc(Cl)c2)o1)N1CCN(c2ccccn2)CC1 (centres undefined),u,1%,u,7%,7.3µM*,25%
Cc1csc(NC(=O)CCc2ncc(-c3ccccc3Cl)o2)n1,x,1%,x,x,x,x
COCCCNc1nc(SCc2ccccc2)nc2sc3c(c12)CCC3,i,0%,-183%[0.0737 µM],2%,i,u
Cc1cccc(C(C)C)c1NC(=O)CCc1ncc(-c2ccccc2)o1,x,8%,x,x,x,x
CN(C)c1cc[n+](CC(=O)Nc2ccc(OC(F)F)cc2)cc1,i,u,-8%,2%,4.1µM*,-9%
COc1ccc(-c2csc(Nc3ccc(S(N)(=O)=O)cc3)n2)cc1,i,-11%,10µM*,x,u,u
COc1ccccc1NC(=O)CC(=O)c1ccccc1,u,10%,-2%,0%,i,-11%
COc1cc2c(C#N)c(N3CCOCC3)nc(N)c2c(N)n1,u,0%,u,-1%,i,-2%
CN1CCN(S(=O)(=O)c2ccc(Cl)cc2)CC1,i,-13%,-1%,-2%,i,u
CCOC(=O)c1cnc(N2CCN(c3ccccc3)CC2)c2ccccc12,x,-3%,x,x,x,x
CCCNC(=O)Cc1c(C)nc2nc(N)nn2c1C,x,4%,x,x,x,x
O=C(CSC1CCCCC1)c1ccc(O)cc1O,x,45µM*,x,x,x,x
CC(C)CCCC(C)NC(=O)C1CCN(c2ncnc3nc[nH]c23)CC1 (centres undefined),x,6%,x,x,x,x
O=C(COc1ccc(Cl)cc1)Nc1nc(-c2cccs2)cs1,i,0%,13µM*,13%,i,-2%
COc1cc(-c2cc(OC)c(O)c(OC)c2)cc(OC)c1O,u,-11%,u,14%,u,23µM*
Cc1ccc(-n2ncc3c(=O)n(CC(=O)NCc4ccco4)cnc32)cc1,u,-16%,u,13%,u,u
O=C(CSCc1cccs1)NCC1CCCO1 (centres undefined),x,1%,x,x,x,x
